{"source": "PubChem BioAssay AID2061322", "about": "(National Center for Advancing Translational Sciences (NCATS), 2025)", "note": "Inconclusive results are not listed. The source made the active and inactive calls. The call rests on the fitted dose curve; in most records, active means well fitted inhibition curve with a large enough effect; inconclusive means small, poorly fitted or top-dose-only effect; inactive means flat fitted curve, though single readings scatter."}
{"assay": "Identification of antibody-drug conjugate (ADC) payloads which are substrates of ATP-binding cassette drug efflux transporters: ABCG2-HEK293-R5 cell line with Ko143", "settings": "ABCG2-HEK293-R5 with Ko143, CellTiter-Glo viability, 48 h", "text": "Antibody-drug conjugates (ADCs) feature an antibody recognizing a specific protein joined to a potent toxic payload. Numerous antibody-drug conjugates have received FDA approval; however, clinical resistance arises. Resistance mechanisms include decreased expression or mutation of the antibody target, impaired payload release, or increased expression of ATP-binding cassette (ABC) efflux transporters associated with multidrug resistance. We therefore sought to characterize the interaction of ABC multidrug transporters with ADC payloads. We performed a high-throughput screen with 27 common ADC payloads using cells lines expressing ABC transporters P-glycoprotein (P-gp, encoded by ABCB1) or ABCG2 (encoded by ABCG2). Confirmatory assays were also performed using cells transfected to express P-gp, ABCG2, or MRP1 (encoded by ABCC1). Several commonly used ADC payloads were substrates of P-gp, including calicheamicin gamma1, monomethyl auristatin E, DM1, and DM4. All the pyrrolobenzodiazepines tested - SJG136, SGD-1882, SG2057, and SG3199 - were substrates of P-gp, ABCG2, and MRP1. […] These findings highlight the risk of transporter-mediated resistance with certain ADC payloads and underscore the importance of selecting payloads that evade ABC transporter recognition in future ADC development.\nHEK-293 cells were transfected with empty vector (pcDNA) or vector containing the human ABCB1 (MDR-19), ABCG2 (R-5), or ABCC1 gene (MRP1) and were maintained in EMEM with 2 mg/mL G418 added to maintain transporter expression. The HeLa derivative KB-3-1 and the P-gp overexpressing KB-8-5-11 subline were maintained in DMEM; KB-8-5-11 additionally received 100 ng/mL colchicine. H460 parental cells were obtained from the Division of Cancer Treatment and Diagnosis Tumor Repository, National Cancer Institute at Frederick, MD and were cultured in RPMI. The ABCG2 expressing subline H460 MX20 was generated by selecting H460 cells in 20 nM mitoxantrone. Media in all cases was supplemented with 10% FBS and 1% penicillin-streptomycin. We explored 27 common ADC payloads, in two orthogonal, paired cell line sets-a drug selected and transfected set for each transporter--to identify substrates of the ABC transporters P-gp and ABCG2. Compounds were sourced from Levena Biopharma (San Diego, CA), Selleck Chem (Houston, TX), ChemieTek (Indianapolis, IN), or Microsource Discovery Systems (Gaylordsville, CT). Screening was performed as previously described. Briefly, cells were plated at a density of 500 cells/well in 1536 well plates with compounds added using a 1536-head pin tool (Kalypsys, San Diego CA). Cells were incubated with cytotoxic drugs and processed with CellTiter Glo reagent (Promega, Madison, WI) to determine viability after 48 hours. P-gp substrates were identified by comparing compound activity between paired sets of low-expressing (sensitive) and over-expressing (resistant) cell lines."}
{"smiles": "CN(C)CCOc1ccc2[nH]c(C(=O)N3C[C@@H](CCl)c4c3cc(O)c3ccccc43)cc2c1", "Potency": "1.9 nM (active)"}
{"smiles": "CCN[C@H]1CO[C@@H](O[C@H]2[C@H](O[C@H]3C#C/C=C\\C#C[C@]4(O)CC(=O)C(NC(=O)OC)=C3/C4=C\\CSSSC)O[C@H](C)[C@@H](NO[C@H]3C[C@H](O)[C@H](SC(=O)c4c(C)c(I)c(O[C@@H]5O[C@@H](C)[C@H](O)[C@@H](OC)[C@H]5O)c(OC)c4OC)[C@@H](C)O3)[C@@H]2O)C[C@@H]1OC", "Potency": "3 nM (active)"}
{"smiles": "CCN(C(C)=O)[C@H]1CO[C@@H](O[C@H]2[C@H](O[C@H]3C#C/C=C\\C#C[C@]4(O)CC(=O)C(NC(=O)OC)=C3/C4=C\\CSSSC)O[C@H](C)[C@@H](NO[C@H]3C[C@H](O)[C@H](SC(=O)c4c(C)c(I)c(O[C@@H]5O[C@@H](C)[C@H](O)[C@@H](OC)[C@H]5O)c(OC)c4OC)[C@@H](C)O3)[C@@H]2O)C[C@@H]1OC", "Potency": "33.6 nM (active)"}
{"smiles": "COC(=O)c1cc2c3c(cc(O)c2[nH]1)N(C(=O)c1cc2cc(OC)c(OC)c(OC)c2[nH]1)CC3CCl", "note": "(stereo not given)", "Potency": "4.2 nM (active)"}
{"smiles": "CC(C)(C)OC(=O)Nc1ccc2[nH]c(C(=O)N3C[C@@H](CCl)c4c3cc(O)c3ccccc43)cc2c1", "Potency": "30 nM (active)"}
